Data as given in ChEMBL document CHEMBL4513216, “Probing the Open Global Health Chemical Diversity Library for Multistage-Active Starting Points for Next-Generation Antimalarials” (ACS Infect Dis, 2020).
Among all 69,000 compounds or so, about 8,600 (12%) showed an effect of 50% or more. Only a selection was taken, and strong results are over-represented in it overall.

test system: Plasmodium berghei; test: Screen against P. berghei liver stage (PbLuc), transformed with Luciferase, at 10uM; type: functional, HepG2; conditions: tested at 10 uM

Point of comparison: O=S(=O)(Cc1ccc(F)cc1)NCCc1nnc2n1CCC2, INHIBITION 30.5%. Against it:
- Cc1nc(CCNC(=O)NCC(c2ccco2)N(C)C)cs1 (centres undefined) — higher, 55.6%
- CN(C)C(CNC(=O)NCCS(C)(=O)=O)c1ccco1 (centres undefined) — lower, -18.3%
- CN(C)C(CNC(=O)NCCc1cccc(O)c1)c1ccco1 (centres undefined) — higher, 41.4%
- Cn1ccc2c(C(=O)N3CC[C@@]4(O)CCCC[C@H]4C3)cccc21 — lower, 1.62%
- O=C(NCc1nnc2n1CCCCC2)N(Cc1ccncc1)C1CC1 — lower, 26.5%
- O=C(NCc1nnc2n1CCCCC2)N(CC1CCOC1)C1CC1 (centres undefined) — higher, 55%
- CN(Cc1ccc(F)cc1)C(=O)NCc1nnc2n1CCC2 — lower, -21.8%
- O=S(=O)(Cc1ccccc1)NCc1nnc2n1CCC2 — lower, -12.4%
- O=C(NCc1nnc2n1CCC2)N(Cc1ccc(F)cc1)C1CC1 — higher, 50.4%
- O=S(=O)(Cc1ccc(F)cc1)NCc1nnc2n1CCC2 — higher, 68.9%
- O=C(NCc1nnc2n1CCC2)c1ccc(Br)s1 — higher, 49.4%
- CCN(CC1CCOC1)C(=O)NCc1nnc2n1CCCCC2 (centres undefined) — higher, 34.4%
- O=C(NCc1nnc2n1CCCC2)c1ccc(C2CCCO2)s1 (centres undefined) — higher, 59.1%
- O=C(NCc1nnc2n1CCC2)c1ccc(C2CCCO2)s1 (centres undefined) — lower, -1.7%
- CCN(CC1CCOC1)C(=O)NCc1nnc2n1CCC2 (centres undefined) — higher, 42%
- CCCC(C#N)NC(=O)c1sccc1CC (centres undefined) — higher, 46.6%
- CSc1ncnc(NCc2cccs2)c1C#N — lower, 10.6%
- Cc1nsc(N2CCCN(C(=O)NCc3cc(C)on3)CC2)n1 — higher, 45%
- CCc1nccn1C1CCCN(C(=O)c2ccc3c(c2)nnn3C)C1 (centres undefined) — lower, 12.7%
- COc1cc2nc3n(c(=O)c2cc1OC)CCN(C(=O)C(C)(C)C)CC3 — higher, 32.3%
- Cc1ccc(C(C)(O)CNC(=O)NCCc2ccc3c(c2)CCO3)o1 (centres undefined) — lower, 23.2%
- O=c1cc(CN2CC[C@@]3(O)CCCC[C@H]3C2)c2cccc3c2n1CCC3 — higher, 42.1%
- O=C(NCCc1c[nH]cn1)c1ccc(S(=O)(=O)NC2CCOC2)cc1 (centres undefined) — lower, 4.68%
- O=C(Cc1ccc(F)cc1)NCCNc1cc(N2CCCC2)cnn1 — higher, 34.6%
- O=C(NCCNc1cc(N2CCCC2)cnn1)Nc1ccccc1F — higher, 53.8%
- CSc1nnc(CNC(=O)Nc2ccccc2F)n1C — higher, 31.7%
- CS(=O)(=O)Cc1ccc(C(=O)Nc2ccc3c(c2)C(=O)NC3)cc1 — higher, 37.9%
- O=C(Nc1ccc2c(c1)C(=O)NC2)c1ccc(S(=O)(=O)C(F)(F)F)cc1 — higher, 55%
- CNS(=O)(=O)c1ccc(C(=O)Nc2ccc3c(c2)C(=O)NC3)cc1 — lower, -5.26%
- O=C(NCC1COC2(CCOCC2)O1)c1csc(-c2cccc(Cl)c2)n1 (centres undefined) — lower, 15.5%
- COCC(=O)N1C[C@H]2CNC[C@@]2(C(=O)NCc2c(C)noc2C)C1 — lower, -31.9%
- COCC(=O)N1C[C@H]2CNC[C@@]2(C(=O)NCc2nc(C)cc(C)n2)C1 — lower, 1.45%
- COCC(=O)N1C[C@H]2CNC[C@@]2(C(=O)NCc2cc(C)n[nH]2)C1 — higher, 59.5%
- CCC[C@H]1CN(S(C)(=O)=O)C[C@@H]1NC(=O)COC(C)C — higher, 34.9%
- Cc1cccc(CN2CCN(Cc3ccccc3)CC(O)C2)n1 (centres undefined) — lower, 16.8%
- Cc1cccc(CN2CCN3C(=O)NC[C@H]3C2)n1 — lower, -27.5%
- CC(C)=CCN1CCN(Cc2cc(C)n[nH]2)CC1CCO (centres undefined) — lower, 26.6%
- Cc1ccc(CN2CCN(Cc3cc(C)n[nH]3)CC2CCO)cc1 (centres undefined) — lower, -0.529%
- CC(C)=CCN1CCN(Cc2cccc(C)n2)CC1CCO (centres undefined) — higher, 67.4%
- CC(C)=CCN1CCN(Cc2cc(C)c(O)c(C)c2)CC1CCO (centres undefined) — higher, 51.3%
- CC(C)N1CCC(N2CCN(C3CCCCC3)CC2CCO)CC1 (centres undefined) — lower, 22%
- CCn1cc(Cl)c(C(=O)Nc2ccc3c(c2)C(C)(C)C(=O)N3C)n1 — lower, 20.9%
- O=C(CCc1cc(O)no1)N1CCCC(OCc2cccnc2)C1 (centres undefined) — lower, 23.6%
- Cc1c(S(=O)(=O)N(CCc2ccccc2)Cc2ccn(C)n2)cnn1C — higher, 41.9%
- CNC(=O)NCC(CO)Cc1ccccc1OC(F)(F)F (centres undefined) — lower, 16%
- CS(=O)(=O)CCOc1nc(-c2ccccc2Cl)no1 — lower, -3.94%
- COCCOc1nc(-c2ccccc2Cl)no1 — lower, 14.9%
- CCS(=O)(=O)CCCOc1nc(-c2ccccc2Cl)no1 — higher, 50%
- Cc1noc2ncc(C(=O)N3CCCC(n4ccnc4C)C3)cc12 (centres undefined) — higher, 32.3%
- CCc1nccn1C1CCCN(C(=O)c2cnn3ccc(C)nc23)C1 (centres undefined) — lower, 24.6%
- CC(C)c1nccn1C1CCCN(C(=O)c2ccnc(N(C)C)c2)C1 (centres undefined) — higher, 42.9%
- CCc1nccn1C1CCCN(C(=O)c2cnc3ccccc3n2)C1 (centres undefined) — lower, 29.2%
- CCc1nccn1C1CCCN(C(=O)c2ccc(N(C)C)nn2)C1 (centres undefined) — higher, 45.65%
